In paper PMC11062922 (Nature Chemical Biology, 2023) one finds potency estimated from few doses data, which are given here for eleven compounds.

Common to all, as to design: species or system human, MV4-11 + K-562 + COLO205 + SK-N-BE2 + OVCAR-8
Experiment [1] deals with PIP4K2C. To be noted: read-out: apparent Kd, n = 1.
The subject of experiment [2] is PRKD2. Particulars: read-out: apparent Kd, n = 1.
Experiment [3] relates to PRKD3. To be noted: read-out: apparent Kd, n = 1.
In experiment [4] the test system is CDK7. Particulars: read-out: apparent Kd, n = 1.
Experiment [5] concerns CDKL5. To be noted: read-out: apparent Kd, compound concentrations: 100 nM and 1000 nM (sheet 'Samples'), n = 1.
The test system of experiment [6] is ERCC2. Particulars: read-out: apparent Kd, n = 1.
Experiment [7] has as its system FER. Particulars: read-out: apparent Kd, n = 1.
In experiment [8] the test system is PLK4. Particulars: read-out: apparent Kd, n = 1.
For experiment [9], the system named is PRKAA1. Particulars: read-out: apparent Kd, n = 1.
Experiment [10] concerns PRKAG1. To be noted: read-out: apparent Kd, n = 1.
Experiment [11] concerns PRKCQ. To be noted: read-out: apparent Kd, n = 1.
In experiment [12] the test system is PTK2B. Particulars: read-out: apparent Kd, n = 1.
Experiment [13] concerns PTK2. Particulars: read-out: apparent Kd, n = 1.
In experiment [14] the test system is RPS6KA6. Particulars: read-out: apparent Kd, n = 1.
Experiment [15] concerns MYLK3. Particulars: read-out: apparent Kd, n = 1.
Experiment [16] concerns LATS1. Particulars: read-out: apparent Kd, compound concentrations: 100 nM and 1000 nM (sheet 'Samples'), n = 1.
Experiment [17] deals with MARK4. Particulars: read-out: apparent Kd, compound concentrations: 100 nM and 1000 nM (sheet 'Samples'), n = 1.
Experiment [18] concerns PRKCD. Particulars: read-out: apparent Kd, compound concentrations: 100 nM and 1000 nM (sheet 'Samples'), n = 1.
Experiment [19] has as its system DYRK1A. Particulars: read-out: apparent Kd; compound concentrations: 100 nM and 1000 nM (sheet 'Samples'), CATDS: 0.15601694862230001; n = 1.
Experiment [20] deals with STK10. Particulars: read-out: apparent Kd; compound concentrations: 100 nM and 1000 nM (sheet 'Samples'), CATDS: 9.0871108796095092E-3; n = 1.
The mark [21] stands for this setting: compound concentrations:100 nM and 1000 nM (sheet 'Samples').

Structures are written as SMILES. Read-outs that look alike come from different tables or passages of the source.

Turning to `CN(C)CC(O)COc1ccc(Nc2nccc(-c3cnn4nc(N5CCOCC5)ccc34)n2)cc1` (centres unmarked) [GW767488X], the potency estimated from few doses was 1440 nM in [1] (setting [21]), 28.7 nM in [2] (setting [21]) and 44.8 nM in experiment [3] (setting [21]).
Regarding `Cc1ccccc1-n1ncc(C(=O)c2ccccc2)c1N` [RO1151248-000], the potency estimated from few doses was 492 nM in experiment [4] (compound concentrations: 100 nM and 1000 nM (sheet 'Samples'), CATDS: 3.2970650229379797E-2); 2240 nM in experiment [5] (CATDS: 1.7260547192186899E-2); 462 nM in [6] (compound concentrations: 100 nM and 1000 nM (sheet 'Samples'), CATDS: 3.4220969225155197E-2); 496 nM in experiment [7] (compound concentrations: 100 nM and 1000 nM (sheet 'Samples'), CATDS: 3.2819446415030699E-2); 946 nM in experiment [8] (compound concentrations: 100 nM and 1000 nM (sheet 'Samples'), CATDS: 2.3524551530655802E-2); 1060 nM in [9] (compound concentrations: 100 nM and 1000 nM (sheet 'Samples'), CATDS: 2.2348662654876499E-2). The potency estimated from few doses in experiment [10] (compound concentrations: 100 nM and 1000 nM (sheet 'Samples'), CATDS: 2.5293867995276598E-2) is 809 nM; in experiment [11] (compound concentrations: 100 nM and 1000 nM (sheet 'Samples'), CATDS: 1.77818646264679E-2) it was 2020 nM; in experiment [12] (compound concentrations: 100 nM and 1000 nM (sheet 'Samples'), CATDS: 3.03657064915384E-2) it was 568 nM; in experiment [13] (compound concentrations: 100 nM and 1000 nM (sheet 'Samples'), CATDS: 2.47359073742957E-2) it was 848 nM; in experiment [14] (compound concentrations: 100 nM and 1000 nM (sheet 'Samples'), CATDS: 3.3090095643126802E-2), 489 nM.
`COc1cc(Nc2nccc(N3CCC(NC(=O)c4cccc(NC(C)=O)c4)C3)n2)cc(OC)c1OC` (centres unmarked) [GSK1379754A]: the potency estimated from few doses in experiment [1] (compound concentrations: 100 nM and 1000 nM (sheet 'Samples'), CATDS: 7.8975813686716995E-2) is 2090 nM.
`CC(C)Nc1cc(-c2ccc3c(N)n[nH]c3c2)nc(N)n1` [GSK2221681A]: the potency estimated from few doses in [15] (setting [21]) is 1410 nM.
Consider `COc1cc[nH]c1/C=C1\C(=O)Nc2ccc(F)c(C#CC3(O)CCNCC3)c21.Cl` [RO0282986-001], for which the potency estimated from few doses was 1020 nM in experiment [4] (compound concentrations: 100 nM and 1000 nM (sheet 'Samples'), CATDS: 1.0726954600141701E-2); 2.99 nM in experiment [5] (CATDS: 0.34989836845243499); 1210 nM in experiment [6] (compound concentrations: 100 nM and 1000 nM (sheet 'Samples'), CATDS: 1.0235233347988201E-2); 68.4 nM in [16] (CATDS: 3.7276023026690398E-2); 429 nM in experiment [17] (CATDS: 1.45077611109678E-2); 368 nM in experiment [15] (compound concentrations: 100 nM and 1000 nM (sheet 'Samples'), CATDS: 1.54633184822493E-2). Further, the potency estimated from few doses in [9] (compound concentrations: 100 nM and 1000 nM (sheet 'Samples'), CATDS: 1.18517634082691E-2) was 741 nM; in [10] (compound concentrations: 100 nM and 1000 nM (sheet 'Samples'), CATDS: 1.1749589380403099E-2), 761 nM; in experiment [18] (CATDS: 1.2203659987841E-2) it was 680 nM; in [2] (compound concentrations: 100 nM and 1000 nM (sheet 'Samples'), CATDS: 2.5801010504162801E-2), 129 nM; in experiment [3] (compound concentrations: 100 nM and 1000 nM (sheet 'Samples'), CATDS: 3.6312689079161402E-2), 71.4 nM; in experiment [14] (compound concentrations: 100 nM and 1000 nM (sheet 'Samples'), CATDS: 1.2829138267775601E-2) it was 590 nM.
Turning to `CC(=O)N[C@@H](Cc1ccc(OP(=O)(O)O)cc1)C(=O)N[C@H]1CCC(=O)N2CCC[C@@H](C(=O)NCc3ccc(Cl)cc3)N2C1=O` [RO0325308-000], the potency estimated from few doses was 49.9 nM in [4] (setting [21]); 39.4 nM in experiment [6] (setting [21]); 59.5 nM in [7] (setting [21]); 1270 nM in experiment [1] (setting [21]); 637 nM in experiment [8] (setting [21]); 801 nM in experiment [9] (setting [21]). In addition, the potency estimated from few doses was 523 nM in experiment [10] (setting [21]); 785 nM in [11] (setting [21]); 367 nM in experiment [12] (setting [21]); 652 nM in experiment [13] (setting [21]); 620 nM in experiment [14] (setting [21]).
As for `O=C1N=C(NCc2cccs2)O/C1=C\c1ccc2ncccc2c1` [RO4624208-000], the potency estimated from few doses in experiment [19] is 53.8 nM.
Regarding `CNCc1ccc(-c2cc(-c3nc(-c4ccc(S(=O)(=O)C(C)C)cc4)cnc3N)on2)cc1` [VE-822], the potency estimated from few doses in [1] (setting [21]) is 186 nM.
`O=C(O)C(F)(F)F.O=C(O)C(F)(F)F.O=c1[nH]ccc2nc(N[C@@H]3CCCNC3)nc(Nc3ccc(S(=O)(=O)N4CCOCC4)cc3)c12.O=c1[nH]ccc2nc(N[C@@H]3CCCNC3)nc(Nc3ccc(S(=O)(=O)N4CCOCC4)cc3)c12` [GSK2177277A]: the potency estimated from few doses in experiment [7] (compound concentrations: 100 nM and 1000 nM (sheet 'Samples'), CATDS: 8.2739447120601401E-3) is 507 nM; in [16] (CATDS: 1.48300039917603E-2), 99 nM; in [17] (CATDS: 1.7623267984443299E-2), 68 nM; in experiment [15] (compound concentrations: 100 nM and 1000 nM (sheet 'Samples'), CATDS: 7.6821350503620796E-3), 670 nM; in [1] (compound concentrations: 100 nM and 1000 nM (sheet 'Samples'), CATDS: 6.0874593504341903E-3) it was 2140 nM; in experiment [8] (compound concentrations: 100 nM and 1000 nM (sheet 'Samples'), CATDS: 9.3439650172966598E-3), 337 nM. The potency estimated from few doses in [9] (compound concentrations: 100 nM and 1000 nM (sheet 'Samples'), CATDS: 9.2771532951669705E-3) was 345 nM; in experiment [10] (compound concentrations: 100 nM and 1000 nM (sheet 'Samples'), CATDS: 1.7529215817932601E-2), 68.8 nM; in experiment [18] (CATDS: 1.08121865447726E-2), 219 nM; in experiment [11] (compound concentrations: 100 nM and 1000 nM (sheet 'Samples'), CATDS: 6.3096913927369299E-3), 1710 nM; in experiment [2] (compound concentrations: 100 nM and 1000 nM (sheet 'Samples'), CATDS: 1.40829388038229E-2), 112 nM; in [3] (compound concentrations: 100 nM and 1000 nM (sheet 'Samples'), CATDS: 1.7898299297347601E-2), 65.9 nM. Moreover, the potency estimated from few doses was 35.2 nM in experiment [12] (compound concentrations: 100 nM and 1000 nM (sheet 'Samples'), CATDS: 2.4807788404782798E-2); 700 nM in experiment [13] (compound concentrations: 100 nM and 1000 nM (sheet 'Samples'), CATDS: 7.5985318000446602E-3); 496 nM in experiment [14] (compound concentrations: 100 nM and 1000 nM (sheet 'Samples'), CATDS: 8.3254992837084908E-3); 369 nM in experiment [20].
Turning to `CN[C@H](C#Cc1c(F)ccc2c1/C(=C/c1[nH]ccc1OC)C(=O)N2)CO.Cl` [RO0283049-001], the potency estimated from few doses in experiment [5] (CATDS: 0.200980885548627) was 17.8 nM; in experiment [16] (CATDS: 5.43155260129227E-2), 134 nM; in experiment [15] (compound concentrations: 100 nM and 1000 nM (sheet 'Samples'), CATDS: 2.9648763968158898E-2), 504 nM.
Regarding `O=C1N=C(N[C@H](CO)c2ccccc2)S/C1=C\c1ccc2ncccc2c1` [RO4554339-000], the potency estimated from few doses in [15] (compound concentrations: 100 nM and 1000 nM (sheet 'Samples'), CATDS: 0.15441229792148201) is 303 nM; in experiment [2] (compound concentrations: 100 nM and 1000 nM (sheet 'Samples'), CATDS: 0.111650130871897), 671 nM.
